Assay outcomes (PubChem BioAssay)
CRFBP-R2 agonist – agonists of CRF-BP/CRF-R2 complex, primary screen, cell-based, HEK293, calcium dye fluorescence, uHTS; 0.46% of 350,000 active; CRF-binding protein / CRF receptor 2 complex (human); calcium dye fluorescence (FLIPR); percent of saturating CRF peptide response; AID 588473, 2011; activation, % at 13.2 µM;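 active = activation of at least 50%, plus an integration ratio under a set limit after plate pattern correction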
TPT1 inh – Candida albicans TPT1 enzyme inhibitors, primary screen, biochemical, fluorescence polarization. inhibition, % at 5 µM. recombinant caTPT1, FP RNA substrate dephosphorylation. 0.81% of 300,000 active. tRNA 2'-phosphotransferase TPT1 (Candida albicans SC5314). AID 1962, 2009;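 active = inhibition above the mean of all tested compounds plus 3 SD, set per screening campaign, cut at about 24% in these data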
HNF4A DNA FP – change in binding of human HNF4A to DNA, primary screen, biochemical, fluorescence polarization, FITC-DNA. Hepatocyte nuclear factor 4-alpha (Homo sapiens), P41235. 1 h. activity change, % at 10 µM. 0.3% of 360,000 active; in the data active = activity change above about 30%, passing the limit was not always enough
IDE act – human IDE activators in live cells, primary screen, fluorescence polarization, HEK cells, FAbeta-B substrate; FAbeta-B cleavage; 0% vehicle, 100% cell-free pure enzyme wells; activation, % at 5.96 µM; 0.073% of 340,000 active; AID 493087, 2011;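 active = activation above the mean of all tested compounds plus 3 SD, set per screening campaign, cut at about 17% in these data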
Target sequence (P14735 whole entry, looked up): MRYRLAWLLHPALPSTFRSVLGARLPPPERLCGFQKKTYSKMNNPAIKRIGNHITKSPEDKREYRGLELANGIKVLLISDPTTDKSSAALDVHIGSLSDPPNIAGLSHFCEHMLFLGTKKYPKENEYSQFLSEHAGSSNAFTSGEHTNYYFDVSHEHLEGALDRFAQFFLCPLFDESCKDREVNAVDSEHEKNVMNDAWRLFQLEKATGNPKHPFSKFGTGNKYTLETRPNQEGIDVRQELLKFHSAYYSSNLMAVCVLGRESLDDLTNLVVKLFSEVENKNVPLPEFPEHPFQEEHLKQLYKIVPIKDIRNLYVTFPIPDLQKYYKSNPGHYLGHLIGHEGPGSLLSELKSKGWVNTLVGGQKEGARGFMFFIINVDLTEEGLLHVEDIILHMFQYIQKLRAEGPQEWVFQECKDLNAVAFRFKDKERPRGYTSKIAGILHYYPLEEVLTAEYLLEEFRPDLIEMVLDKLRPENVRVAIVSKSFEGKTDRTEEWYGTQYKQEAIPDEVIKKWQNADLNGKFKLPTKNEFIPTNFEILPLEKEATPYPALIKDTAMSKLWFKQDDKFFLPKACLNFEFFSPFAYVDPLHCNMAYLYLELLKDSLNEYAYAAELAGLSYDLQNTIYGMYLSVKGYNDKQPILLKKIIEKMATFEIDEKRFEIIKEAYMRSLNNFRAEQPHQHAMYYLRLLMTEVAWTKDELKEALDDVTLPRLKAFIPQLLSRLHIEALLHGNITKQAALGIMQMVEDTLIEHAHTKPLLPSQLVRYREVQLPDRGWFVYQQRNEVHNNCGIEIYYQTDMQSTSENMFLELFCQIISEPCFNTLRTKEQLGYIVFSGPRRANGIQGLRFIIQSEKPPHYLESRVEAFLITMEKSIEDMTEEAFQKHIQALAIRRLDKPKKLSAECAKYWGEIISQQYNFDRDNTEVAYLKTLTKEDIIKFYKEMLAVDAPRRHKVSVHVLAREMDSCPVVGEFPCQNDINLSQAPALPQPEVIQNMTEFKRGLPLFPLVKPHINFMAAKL
IDE cell inh – human IDE inhibitors in live cells, primary screen, fluorescence polarization, HEK cells, FAbetaB substrate; AID 434962, 2010; inhibition, % at 5.59 µM; Insulin-degrading enzyme (Homo sapiens), P14735; FAbetaB cleavage; 0.41% of 320,000 active;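 active = percent inhibition above the average of all tested compounds plus 3 SD, set per screening campaign, cut at about 16% in these data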;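 also: IDE supplied by intact live HEK cells; FP after avidin binding of uncleaved biotin substrate so inhibition keeps polarization high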
Hits are given with their value; 0 = inactive; - = not tested or not shown. Compounds with a hit are over-represented: about 1.4% of the library has one in this group of screens.

SMILES	CRFBP-R2 agonist	TPT1 inh	HNF4A DNA FP	IDE act	IDE cell inh
Cn1c(=O)c(NCCc2ccccc2)c2c3c(cccc31)C(=O)c1ccccc1-2	0	0	0	0	0
CCc1ccccc1OCC(=O)Nc1ccc(N2CCCC2)cc1C	0	-	51.6	0	-
Cn1c2ccccc2c(=O)c2c(=O)n(C3CCCCCC3)c(C3CCCCC3)nc21	127	-	67	0	-
COc1ccc(N/C=C\C(=O)c2ccc(C)cc2)cc1OC	0	0	0	0	0
Clc1cccc(-c2ccc(/C=N/n3cnnc3)o2)c1	0	0	0	0	0
O=C(CN1CCCC1)Nc1ccccc1Sc1ccccc1	52	0	0	0	0
CC1(c2ccc(OC(F)F)cc2)NC(=O)N(CC(=O)c2ccc3c(c2)OCO3)C1=O (configuration not stated)	85.6	0	0	0	0
CCn1c(C)nc2cc(C(=O)NNC(=O)CN(C)S(=O)(=O)c3ccc(NC(C)=O)cc3)ccc21	0	-	0	0	0
CC(C)NC(=O)N(C)C[C@H]1OCc2cnnn2CCCC(=O)N([C@H](C)CO)C[C@H]1C	53	-	0	-	-
CC1Cc2nc(SCC(=O)Nc3ccc(F)cc3)n(C)c(=O)c2S1 (configuration not stated)	0	0	0	0	0
O=C(Nc1nnc(-c2ccccc2)o1)c1nc2ccccc2s1	140	0	0	0	0
Nc1nonc1-n1nnc(C(=O)N/N=C/c2ccccc2)c1CSc1ccc(Cl)cc1	110	0	0	0	0
O=C(Nc1nnc(-c2cccs2)o1)c1cccc(C(F)(F)F)c1	81	0	0	0	0
Cc1ccc2oc(=O)c(/C=C(\O)c3ccccc3)nc2c1	70.6	0	0	0	0
CC(C)C1C(C#N)=C(N)SC(N)=C1C#N	0	0	0	0	0
O=C(OCCSCCOC(=O)C1CC=CCC1)C1CC=CCC1 (configuration not stated)	0	-	0	0	-
CC1(C)Cc2c(sc(NC(=O)COc3cccc4ccccc34)c2C#N)C(C)(C)N1	0	0	214	0	0
CCOC(=O)Cc1csc(NC(=O)CSc2nnc(-c3ccncc3)o2)n1	121	0	0	-	0
Cc1nn(C)c(C(=O)NC(=S)Nc2ccccc2Br)c1Cl	93	0	0	0	0
Nc1nn(-c2cccc(F)n2)cc1-c1ccccc1	0	-	39	0	-
COc1cc(/C=C/C(=O)OCC(=O)Nc2ccc3c(c2)OCCO3)ccc1O	0	0	0	0	0
O=C1CN(C(=O)COC(=O)[C@@H]2CCCN2S(=O)(=O)c2ccc(Cl)cc2)c2ccccc2N1	0	-	0	0	0
CC(=O)Oc1ccc2c(c1)Oc1cc(OC(C)=O)ccc1C21OC(=O)c2ccccc21	368	0	0	42	0
Cc1ccccc1NS(=O)(=O)c1ccc(C(=O)OCC(=O)NCC(C)C)cc1	0	0	31	0	0
COCCNC(=S)N(C)C1(c2ccccc2Cl)CCCCC1=O (configuration not stated)	0	0	0	17	0
SMILES	CRFBP-R2 agonist	TPT1 inh	HNF4A DNA FP	IDE act	IDE cell inh
C=CCn1c(=O)[nH]c2nc3cc(N=CN(C)C)c(C)cc3nc2c1=O	144.0	0	0	0	0
Cc1csc(=O)n1CCC(=O)OCc1nnc(-c2ccc(Cl)cc2)o1	0	-	0	0	-
FC(F)(F)c1cccc(-c2nc3nc(Cl)c(Cl)nc3[nH]2)c1	81	0	0	0	0
O=C(N1CCCC1)C12CC3CC(CC(Cl)(C3)C1)C2	0	0	0	0	0
O=C(O)c1ccc(/C=C2/SC(=S)N(Cc3ccccc3)C2=O)cc1	0	-	0	0	-
Cc1cc(NC(=O)COC(=O)C(Cc2ccccc2)NC(=O)c2ccco2)no1 (configuration not stated)	152.6	0	0	0	0
CC(O)(c1cccc(F)c1)c1nc(-c2csc3ccccc23)cs1 (configuration not stated)	-	-	0	-	-
COc1cccc(C(=O)OCC(=O)Nc2ccc3c(c2)OCCO3)c1	0	-	0	0	0
N#Cc1ccc(C(=O)Nc2nnc(-c3cccs3)o2)cc1	0	0	0	0	0
O=C(OCc1cccc([N+](=O)[O-])c1)c1ccc[nH]c1=O	0	0	0	0	0
CCOC(=O)C1CCCN(Cc2nc3ccc([N+](=O)[O-])cc3c(=O)n2-c2ccc(OC)cc2OC)C1 (configuration not stated)	0	0	37	0	0
O=C(COC(=O)[C@H](Cc1ccccc1)NC(=O)c1ccco1)Nc1ccccc1	0	-	0	0	0
Cc1cc(C)c2nc(N3C(=O)C(O)=C(C(=O)c4ccco4)C3c3cccc(O)c3)sc2c1 (configuration not stated)	0	-	0	0	0
CCn1c(/C=C/N(C(C)=O)c2ccccc2)[n+](CC)c2ccc(Cl)cc21	0	0	0	0	0
COc1ccccc1NC(=O)c1ccc(NC(=O)COC(=O)C2CCCO2)cc1 (configuration not stated)	0	-	0	0	-
CN(Cc1nc(-c2ccccn2)no1)S(=O)(=O)c1ccc(Cl)cc1	54.1	0	0	0	0
CN(C)c1ccc(/C=C2/C[N+](C)(C)C/C(=C/c3ccc(N(C)C)cc3)C2=O)cc1	0	-	0	0	-
OC(c1cccc(Cl)c1)c1nc(/C=C/c2ccccc2)cs1 (configuration not stated)	-	-	0	-	-
CCOC(=O)N1CCN(CC(O)c2ccc3c(c2)CCN3)CC1 (configuration not stated)	0	0	0	0	0
